Among the data in PubChem BioAssay AID1159506 (National Center for Advancing Translational Sciences (NCATS), 2015) are seed-corrected z-score values, retold here.

Whole data set: some 59,000 sequences, median the read-out near -0.00055, cut for the lowest 2% near -2. Only a selection was taken, and the lowest values are over-represented in it overall.

This test is described as follows: Identification of proteins required for the processing of the EWS-FLI1 nascent transcript.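 Also: robust z of luciferase light less the median z of siRNAs with the same seed.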 The note with it: TC32 Ewing sarcoma NR0B1-luc vs CMV-luc (EWS-FLI1 target promoter against control promoter), 48 h; screened at 20 nM (by protocol). The gist of the method:
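Readout: OneGlo luminescence, 48 h post-transfection, TC32-NR0B1-luc vs TC32-CMV-luc in parallel. siRNA 20 nM final, RNAiMax lipid, 600 cells/well; z-score-MAD transformed, then seed-adjusted.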
Sequence GAACGACUCAGAUCCCGGA against HCRT displayed a seed-corrected z-score of -12.7. The result for ACCUUGACCAGAAAGCUGC against C20orf27 reads -0.672; that for AAAGUUCUCGAAAUGCUUC against GLOD4, -0.0199; that for UAAGCGAUCCAUAUCAAAC against PROX1, 0.491. The sequence AAACCUUCCGGUUUAGAUG against KCNH5 displayed a seed-corrected z-score of -0.00192.

Take UAUAGUUACAUGACUGCUG against SNU13: the seed-corrected z-score was -6.52. AAGUGGACUUGAGAUGUGG against PPP1R1A gave a seed-corrected z-score of -0.084. As for UGGGUCAUGUGCUCUAUCC against HDGFL1, the figure is -0.0953; as for UACAUCCUCAUUAUAGGUU against ZNRF2, -0.243; as for UUUGCUAUAAUCCACCUCC against IK, -3.11. The result for UGUACUGUCAGACUAAUGC against MRGPRX3 reads -0.749; that for UUCUGGUAGAUGUGACUGC against ZNF83, -0.405; that for UUCAAUUCUACUGAUCAUC against CSNK1A1, 0.146.

In turn, UAUGUCGUCUUGGAGAUCG against SNRNP27 returned a seed-corrected z-score of -0.0915. AUAGCUUCCACUUUAGCGG against KDM5A: the seed-corrected z-score is -3.29. In turn, UAUAGUGAAGAGAUAUGCC against ADGRL2 gave a seed-corrected z-score of 0.229. UUUGAUCUCAUCGGUGCCC against PIAS1 came in with a seed-corrected z-score of -0.0672.

On to UGAUCGAAAUGAUUUACAC against CD180, for which the seed-corrected z-score amounted to -0.034. As for AUUGGUAGAACAAAGUUCC against PRELID3A, the figure is 0.478; as for AACAGUUUCUGCAUUCUUC against PARG, -0.336. The sequence UAAGGUCCCAGAAAGGCCU against ZP4 showed a seed-corrected z-score of 0.208. Consider AGUGAUGAAAGCAAAGUAG against KCNK16, for which the seed-corrected z-score was 0.908.

UUUUCAUUUACGGAACCCG against SMOC2 came in with a seed-corrected z-score of 0.202. As for AAAUGUACCAAUACGUAGU against TMEM107, the seed-corrected z-score was -2.13.

ACCUUAGUAAGAUCCAUUC against OSBPL9 showed a seed-corrected z-score of 0.727. As for UGAAGGCCAACCGCUCUGU against ALG1L6P, the figure is 0.486. The result for UACAAUACUAUUUCGAAUC against ZNF44 reads -0.235; that for UAUACUAUUGGUAAGUGCA against SND1-IT1, -0.0514.

In the case of UUAUCUGUGACAUAAGUUG against ALG13, the seed-corrected z-score was -2.26. The result for AAUGUUCCUAUUUAUUUCG against RNF214 reads -0.629; that for UGAGAAUUAUGAUCACUGC against SLC7A1, -0.0797; that for UAGGAUACAUUGCUGAUGC against CASC1, -0.353. The sequence UAUGGUAAUAGUCCUCCAG against FNDC9 came in with a seed-corrected z-score of -0.0743. As for CAGAUUCUGACGCUUUGUG against LIMD1-AS1, the figure is -1.25. In turn, UCCUCUUCGAAUGUUGUCG against TSPAN15 registered a seed-corrected z-score of -0.886.

The sequence UGUCCAGAUAAGGAGACGC against PINLYP came in with a seed-corrected z-score of -1.21. In the case of UUCUUUAUUCCUUGAGCUG against OR10A4, the seed-corrected z-score was -3.24. The result for UCUGCUACUCCAUUGAUCU against TRMT12 reads -1.63; that for UGUAUCCUAAGGUAUCGGC against VWA8, -0.221. Sequence UUGGUUGCAUCCCUGUCCG against PPP1R27 showed a seed-corrected z-score of -3.59. AUAUCUAUAAUACCCUCCG against APIP gave a seed-corrected z-score of 0.416. The result for UUUCAUAUGUGAAUCCUCC against TCN2 reads 0.641; that for UAGGUUGGAGAAUUGUUCC against T, -0.372.

Take AAAUUUCACAGGUAAUAUG against OR13D1: the seed-corrected z-score is -0.485. As for UACCGGAAAGACAAGAUAG against CRYBG3, the figure is 0.146; as for UCGGGUGUUUUGGUCUUGC against LMOD1, -2.52. GCCGCGUACUUGUUGUUGC against IGLL1 showed a seed-corrected z-score of 0.951. As for UGUCAUUUUUCUUCGGUUC against PWP2, the figure is 0.885. For the sequence AUACUGUAGACGUACCUCU against F2R, the seed-corrected z-score was found to be -0.762.

On to UAUGCUCCUCCCGACAAGU against HMGB1P1, for which the seed-corrected z-score was 0.175. Consider UUGACUACCAGGAAAGGCU against KRT86, for which the seed-corrected z-score was determined as -0.062. The result for UUGACUAUAAGUGCGUCUC against KMT2E reads -2.36. The result for UCCUCAUGUAUUUUGGUCC against ELOVL5 reads -0.118. As for UUUUCUUGCGUUUAUGUGG against C11orf57, the figure is 0.448; as for UAACUAGUUUUCUUGUCCC against CARD6, 0.329. In turn, UACAUUGUGAGAUCCCUGG against C17orf78 had a seed-corrected z-score of -2.15. With AGAGAUACAAGGUUUGAUC against ARG2, the seed-corrected z-score is -0.0393. As for AAACCAAUAGGAAUUGACU against HINT3, the seed-corrected z-score is 0.612. The sequence AAGACUUUCAGACAUUUGU against ZNF181 had a seed-corrected z-score of -0.276. As for AAAUCUUACAGACUGGUUC against BEX1, the seed-corrected z-score amounted to -0.486.

Turning to UUUUUGAACAUGGUAACAG against RPL31P7, the seed-corrected z-score was determined as 1.16.

UCUGGGUACAAUCUGGUGU against CHCHD10 had a seed-corrected z-score of -2.26.

In turn, AGAGUUGUCAGAAGGGCGG against NCR2 registered a seed-corrected z-score of -5.82. With UUCCGUGUGAAACAGAUGG against ARMC4, the seed-corrected z-score is 0.434.

As to UACACUUUCAAAAUCUCUC against ZNF845, the seed-corrected z-score is 0.844.

For UGAACCUCUAGACUCAUAG against ZDBF2, the seed-corrected z-score was -0.0347.

With UUUGUAGUUGUUCCCAUGC against TTPA, the seed-corrected z-score was -0.714. The result for AUAAGAACAACAAAUACAC against C2CD4A reads 0.789. For the sequence UAAGAUCCGAGUCACUAUC against RPH3AL, the seed-corrected z-score was -0.639. Turning to AAAUGUACAGAACUAUCUC against PADI2, the seed-corrected z-score was -2.36. Take UCGUUGUAUACUUUGGUGC against PRKAR2B: the seed-corrected z-score amounted to -0.139. UUCUAUCAAAUAUCCUUUG against LOC400940 yielded a seed-corrected z-score of -0.132. For the sequence AAAAGAACCUCCAACAAUC against COX16, the seed-corrected z-score was -2. In the case of UUUCAGAGCCUUUCCCUGC against LTA, the seed-corrected z-score was -0.389. As for UGCAGUGGACCAUUUAUGC against SUN5, the figure is -1.1; as for UUUCGAUCUCUGUUAAGCC against C2orf40, 0.448; as for UAAGCAUCCAGUAGGCAGG against XBP1, -3.08. The sequence UUGCGAACAAUAGGGUUAG against PZP came in with a seed-corrected z-score of -0.222. Consider UUCCUUGACAAGCAUAACC against CARNMT1, for which the seed-corrected z-score stood at -0.155. The result for GUUGGUAACAGGGUCAUUU against RXRG reads -0.41. As for UUCGAUAGAAUUUGAAAGC against SUGP2, the figure is -2.02; as for UCGUUUACAAACAUGAGUC against MPDZ, 0.35. On to UGAGUUACAGGGACCGAAG against LINC00944, for which the seed-corrected z-score amounted to -0.148.

Turning to UACAGGGACACCACCUUGC against BOK, the seed-corrected z-score was -0.14.

On to AUCAUUCACAGGGAGGUCC against OAZ2, for which the seed-corrected z-score was 1.3. The sequence AAUAGCUGCAUAACUGUCU against CLTA yielded a seed-corrected z-score of -3.36. For the sequence UUAUGGGCUCUGAUGACCG against DIP2C, the seed-corrected z-score is 0.0672. The result for UAAUUAAUAUCGUCCAGAG against C6orf120 reads -0.208. Take AAAGUUGGAAUACCGAGGU against C15orf61: the seed-corrected z-score turned out to be 0.00537. Sequence UCAGCUGAUUCAUUAGAGG against TRIM44 registered a seed-corrected z-score of -0.356. As for UACCAGAUGUCUUUUGUGC against IL33, the figure is 0.0107; as for UUCGUGUAGGGUGUGUAGC against OSGIN1, 0.000927.

Regarding UGAGAGUUAAAGGCCUUUC against ABHD14A, the seed-corrected z-score was -2.97. As for AAACUGGUAAUAUGAAUUC against IQSEC2, the figure is 1.31; as for UAAGCGUAUCUGGAAUUAC against UGCG, 0.00222; as for UCUGGGAACACCCUCAGCA against GABRR2, -0.593.

Turning to UGAGCAAGGUCUCCAAUCC against SH3RF3, the seed-corrected z-score is -0.33. As for UACAAAAACGAUGGCAUCC against CCL17, the figure is -0.409; as for UGAUAACCCACAUUGAAGG against DEGS1, -0.494. As for AACUGGUUAUGGUAGUUGC against RMI2, the figure is -2.9; as for UUUCGCAGUUGUAAGACCG against CROCCP3, 0.0641; as for AAGUUGUCAAACAAGCCCU against CHTF18, -3. Sequence UCUGUGGAUACUGAUAUUC against NRG1 gave a seed-corrected z-score of 1.7. The result for AGGGUAGAAAGAGUCGUCC against ANKRD33B reads -2.3; that for UGUCAUAACAGCUCCGCGA against ELK1P1, -0.141. The sequence UCUCCUCCUCGAAAAGUGC against SLC12A7 yielded a seed-corrected z-score of 0.16.

The sequence UUCUGGUCGAGAGCAUCUG against MAGEB16 displayed a seed-corrected z-score of -2.42. Regarding UGUUGUACAACGAUAGCCU against RELL1, the seed-corrected z-score was found to be -0.595. With UUCGUAAUAAAGGAUCCAG against NF1, the seed-corrected z-score worked out at 0.124.

With UUCCGAGUUGCAGAGGUCU against SLURP1, the seed-corrected z-score was -0.177. The result for UUGGUUUAAAGUUAAGUUG against C5orf63 reads -2.45; that for UCACUUAGCAUGGGUAUUG against TMOD4, -0.648.

As for UUUGUGACCAGCAAUCUGC against PLA2G2F, the seed-corrected z-score was -0.775. As for UCCCAUUGAAAGCAUAUCC against TSHR, the figure is -1.47. The result for AGUCUUAUCAGCACCCUUU against MTPN reads -11.9; that for UUAGCUGCAUCCUUGCUGG against CELSR3, -2.13; that for AAGUUCAUAAGAUUCCAUG against MGP, 0.212. As for AACGGUAUUGAUGACAGCC against TMLHE, the figure is -0.307; as for UUCGUGACUGUCAUCAUCC against CARD11, 0.437.

On to UCCUGCUUUAUAACUAGCC against ZNF621, for which the seed-corrected z-score was -4.33.

For the sequence UAUGCUGUCGGAUGAGUCC against ATF1, the seed-corrected z-score was 0.345.

The sequence UACUGGUCCACGGAGAUUU against CSPG4 showed a seed-corrected z-score of 0.0797. As for UAUAGGCCUGCUGAGAUCG against GALT, the figure is 0.826; as for UUAAUCGGCACAGCUGUUC against RSBN1, -0.543.

Turning to UGUAAAUUUGCACCGAUGG against RPTOR, the seed-corrected z-score is -12.1. With UCAAGGACCAGGCCGUUUU against ALG1L3P, the seed-corrected z-score is 1.09. For the sequence UAACUUUUCCCUUAUUCAG against FAM90A3P, the seed-corrected z-score was 0.873. As for UGCGUGUCUUCUUUAACCU against FAM174B, the figure is -0.0387; as for UUUCCGAUAGAUUGACUGC against SMPX, 0.0624; as for UUUCUUACCAUAGUUGUCC against TCF7L1, 0.0239. In turn, UCGGUUGAAACAUUUGUGG against IPO11 had a seed-corrected z-score of 0.941.

As to UGUUGUAGCACUCCAACGC against PRKDC, the seed-corrected z-score is -4.34.
